The values below come from ChEMBL document CHEMBL1201862, “PubChem BioAssay data set” (2004).

Out of some 57,000 sequences screened, about 5,100 (8.9%) were called active. Cut-off read from the data, not from the text of the source: active = GI50 up to about 1.1 µM and inactive = higher. A selection follows. Potency and affinity values are given separately.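 A five-concentration, 48-hour dose response in 96-well plates underlies each endpoint, interpolated linearly between surrounding concentrations. At the GI50, growth is halved.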

The test system of this assay is HCT-116. The experiment in a line: NCI tumour cell line growth inhibition, 48 h.
“[Bis(aminomethyl)tetramethylenesilane]dichloropaltinum(II), CHEMBL2146205”: the GI50 was found to be 11.5 µM.

For “[Bis(aminomethyl)pentamethylenesilane]dichloropaltinum(II), CHEMBL2146202”, the GI50 was 2.48 µM.

On to CISPLATIN, CHEMBL11359, for which the GI50 amounted to 4.12 µM.

Take “mu-(1,7-nanodiamine-N,N')bis-(cis-aminedichloroplatimum (II)), CHEMBL2146215”: the GI50 turned out to be 41.3 µM.

As to “[Bis(aminomethyl)pentamethylenesilane]tetrachloropaltinum(IV), CHEMBL2146204”, the GI50 is 1.13 µM.

Turning to “[Bis(aminomethyl)dimethylsilane]tetrachloroplatinum(IV), CHEMBL2146190”, the GI50 was found to be 8.77 µM.

Substance “[Bis(aminomethyl)diethylsilane]tetrachloroplatinum(IV), CHEMBL2146203” returned a GI50 of 3.94 µM.

Consider “[Bis(aminomethyl)tetramethylenesilane]tetrachloropaltinum(IV), CHEMBL2146189”, for which the GI50 is 4.18 µM.
